# Bioassay records (PubChem BioAssay)
# Compounds with a hit are over-represented: about 3.5% of the library has one in this group of screens.
# Sm TGR inh: qHTS Assay for the Inhibitors of Schistosoma Mansoni Peroxiredoxins | purified TGR, DTNB reduction, TNB absorbance 405 nm | Potency, µM (highest dose often 114 µM), for inactives: at the highest dose activity change, negative = inhibition, actives largely listed as inhibitors | 3% of 360,000 active; also: % is scaled to controls: 0 for no effect and ±100 for the full control effect; nearly all actives have a fitted effect of over 60% in size
#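 Kinetic colorimetric format: TGR-catalysed, NADPH-driven DTNB reduction monitored via TNB absorbance. Enzyme dispensed at 20 nM; compound exposure 15 min at room temperature before reaction start.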
# NS1 inh: qHTS Assay for Inhibitors of Influenza NS1 Protein Function. Potency, µM (top dose mostly 46.1 µM), for the others: at the highest dose activity, positive = more growth. 0.4% of 270,000 active. AID 2326, 2010; calls by dose curve; also: actives are rising curves; nearly all actives have a fitted effect of over 50% in size
#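 In this qHTS, NS1 from influenza A is expressed in budding yeast, where it slows growth. Cells are switched from glucose to 2% galactose medium (pH 6.0, -URA), treated with compound, and growth recovery is read at OD600.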
# RE007 growth inh: qHTS Assay for Inhibitors of the HIV-1 protein Vpr. AID 651644, 2012. 0.21% of 360,000 active. S. pombe RE007 Vpr strain, BacTiter-Glo ATP luminescence, 24 h. Potency, µM (titrated, usually from 92.2 µM), without a hit: at the top dose activity change, negative = less growth, usual class: inhibitors; active = well fitted falling curve with a large enough effect; inconclusive = small, poorly fitted or top-dose-only effect; inactive = no such curve, though single readings can be large or run the other way; also: % is scaled to controls: 0 for no effect and ±100 for the full control effect; nearly all actives have a fitted effect of over 50% in size
#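 Fission yeast strain RE007, carrying one chromosomally integrated HIV-1 vpr copy, was seeded at OD 0.01 in PMG+AL medium with 23 nL pinned compound. After 24 h at 30 °C and 99% humidity, viability was read by BacTiter-Glo luminescence.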
# Giardia FBPA inh: qHTS Assay for Inhibitors of Fructose-1,6-bisphosphate Aldolase from Giardia Lamblia. purified Giardia FBPA. 0.71% of 290,000 active. AID 2451, 2010. A8B2U2. Potency, µM (top dose mostly 59.6 µM), without a hit: top-dose activity, negative = inhibition, usual class: inhibitors; also: % is scaled to controls: 0 for no effect and ±100 for the full control effect; nearly all actives have a fitted effect of over 55% in size
# Target sequence (A8B2U2 whole entry, looked up): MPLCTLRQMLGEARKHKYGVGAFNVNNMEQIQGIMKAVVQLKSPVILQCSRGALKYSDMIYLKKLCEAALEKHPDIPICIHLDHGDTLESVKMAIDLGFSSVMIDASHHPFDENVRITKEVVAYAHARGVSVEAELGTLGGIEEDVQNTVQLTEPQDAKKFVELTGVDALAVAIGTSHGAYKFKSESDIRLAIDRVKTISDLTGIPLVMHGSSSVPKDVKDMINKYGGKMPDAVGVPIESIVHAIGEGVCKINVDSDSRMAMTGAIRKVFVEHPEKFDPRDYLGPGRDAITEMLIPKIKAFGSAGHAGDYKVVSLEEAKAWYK
#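 Giardia FBPA (40 nM reagent) was preincubated 10 min at RT with compound (up to 57.5 uM final), then substrate plus GAPDH/TPI/NAD/arsenate coupling system with diaphorase/resazurin was added; resorufin fluorescence (525/598 nm) was read after 20 min.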
# Tb PYK inh: qHTS of Trypanosoma Brucei Inhibitors; TbPYK enzyme, Kinase-Glo Plus ATP luminescence, 45 min; 0.12% of 410,000 active; AID 624173, 2012; Potency, µM (highest dose often 76.8 µM), without a hit: at the highest dose activity, negative = inhibition, hits mostly inhibitors; also: % is scaled to controls: 0 for no effect and ±100 for the full control effect; nearly all actives have a fitted effect of over 50% in size
#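 Glycolytic pyruvate kinase of T. brucei was incubated with substrate, test compound and 130 uM ADP for 45 minutes at room temperature. Luminescent Kinase-Glo Plus signal was measured after 10 minutes.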
# LmPK inhibitor: qHTS Assay for Inhibitors of Leishmania Mexicana Pyruvate Kinase (LmPK); purified LmPK, Kinase-Glo ATP luminescence, 1 h; AID 1721, 2009; Q27686; 0.37% of 290,000 active; Potency, µM (top dose mostly 57.5 µM), without a hit: top-dose activity change, negative = inhibition, hits mostly inhibitors; also: % is scaled to controls: 0 for no effect and ±100 for the full control effect
#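 Kinase-Glo luminescence read after 1 h RT reaction of 0.1 nM LmPK with 0.5 mM PEP and 0.1 mM ADP. Activity scaled between uninhibited and enzyme-free controls.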
# The depositor's hits bear a star; ? = inconclusive; / = no result given; [ ] = dose if it differs, or a comment. Unless noted, calls follow the shape of the dose curve; as a rule, active = well fitted curve in the direction sought with a large enough effect; inconclusive = small, poorly fitted or top-dose-only effect, or another doubt; inactive = no such curve, though single readings can be large; an effect the other way counts as inactive or inconclusive. Potency is read from the fitted curve at half-maximal effect.
SMILES,Sm TGR inh,NS1 inh,RE007 growth inh,Giardia FBPA inh,Tb PYK inh,LmPK inhibitor
O=C1CC(c2ccccc2)c2cc(O)ccc2O1 (stereo not given),22.4µM*,0.3%,-1.0%,-3.5%,1.0%,5.6%
Cc1ccc(S(=O)(=O)CCC(=O)Oc2ccc(-c3nnco3)cc2)cc1,20µM*,/,29.5%,/,-4.8%,/
C#CC(=O)N(c1cc(OC)ccc1OC)C(C(=O)NC1CCCC1)c1cccs1 (stereo not given),?,-0.5%,-7.9%,4.3%,-5.2%,-1.0%
O=C(O)CCCN1C(=O)/C(=C\c2ccc(-c3nc4ccccc4s3)o2)SC1=S,35.5µM*,-0.8%,3.9%,?,0.1%,7.9%
Cc1ccc(CSc2nc3ccccc3c(=O)n2Cc2ccco2)cc1,?,3.2%,-11.6%,1.4%,-17.0%,1.7%
Cn1c(O)c(/C=N/NC(=O)c2ccncc2)c(=O)n(C)c1=S,20µM*,4.6%,-1.3%,-5.3%,-0.4%,3.7%
O=C(C1CCN(S(=O)(=O)c2cccc3nonc23)CC1)N1CCN(c2ccccc2)CC1,-2.7%,/,/,/,4.7%,/
COc1ccc(-c2cccc(NS(=O)(=O)c3ccc(C)s3)c2)nn1,5.4%,/,/,/,-1.4%,/
Cc1cc(C)c2c(c1)C1C=CCC1C(c1ccc(S(=O)(=O)N3CCOCC3)cc1)N2 (stereo not given),1.58µM*,29.0%,9.3%,0.8%,-11.0%,0.5%
Cc1cc(C)n2cc(CSCc3ccco3)nc2n1,39.8µM*,3.1%,-10.2%,-14.9%,0.1%,1.8%
Cc1ccccc1NC(=S)Nc1cccc2cnccc12,?,/,-16.2%,1.99µM*,-11.1%,5.0%
COC(=O)C1=C(C)N(Cc2ccc(OC)cc2)C(=O)/C1=C\c1ccco1,12.6µM*,-3.6%,-27.0%,-5.9%,-4.4%,2.3%
O=C(C[n+]1ccncc1)c1ccccc1,35.5µM*,14.1%,-8.6%,-17.5%,-19.7%,1.4%
NS(=O)(=O)c1cccc(NC(=O)C2CC(=O)N(Cc3ccco3)C2)c1 (stereo not given),50.1µM*,4.9%,-1.6%,8.3%,3.5%,-1.7%
COc1ccc2nc(NC(=O)c3nc(S(=O)(=O)Cc4ccccc4)ncc3Cl)sc2c1,3.9%,/,/,/,-3.7%,/
COc1cc(NC(=S)NCCCN2CCOCC2)c(OC)cc1NC(=O)c1ccco1,?,-4.2%,14.9%,-1.4%,-3.7%,0.9%
S=C(NCc1ccco1)Nc1ccc(Cl)cn1,3.16µM*,14.2%,2.6%,0.2%,-12.0%,7.3%
O=C(NCC(c1cccnc1)N1CCc2ccccc2C1)C(=O)Nc1cccc(Cl)c1 (stereo not given),-2.2%,/,/,/,-12.2%,/
O=C1c2ccccc2-c2onc3ccc(NCCCn4ccnc4)c1c23,20µM*,-6.3%,14.3%,-28.7%,0.9%,-24.8%
CCOc1ccc(-n2ccn3c(CC(C)CC(=O)O)nnc3c2=O)cc1 (stereo not given),2.0%,/,/,/,1.6%,/
CC1=C(C(=O)Nc2ccc(Cl)cc2)C(c2cccs2)n2nc(SCc3cccc(C)c3)nc2N1 (stereo not given),16.2%,/,/,/,1.5%,/
Cc1ccc(OCC(=O)Nc2ccc3nc(SCCOc4ccccc4)sc3c2)cc1,2.7%,/,/,/,1.2%,/
c1coc(-c2ncc[nH]2)c1,-14.6%,0.3%,0.0%,-22.6%,-11.6%,-0.4%
COc1cccc(/C=N/Nc2nccnc2Cl)c1O,-1.1%[57.1 µM],-61.5%,35.5µM*,10.4%,?,10µM*
CO[C@H]1C[C@@H]2CC[C@@H](C)[C@@](O)(O2)C(=O)C(=O)N2CCCC[C@H]2C(=O)O[C@H]([C@H](C)C[C@@H]2CC[C@@H](O)[C@H](OC)C2)CC(=O)[C@H](C)C=C(C)[C@@H](O)[C@@H](OC)C(=O)[C@H](C)C[C@H](C)C=CC=CC=C1C,14.1µM*,-116.5%,/,-15.8%,/,-3.4%
SMILES,Sm TGR inh,NS1 inh,RE007 growth inh,Giardia FBPA inh,Tb PYK inh,LmPK inhibitor
CC(=O)O[C@@H]1C(=O)O[C@H]2[C@@H]1OC(=O)[C@@H]2OC(C)=O,/,/,/,/,1.2%,/
Cc1ccc(N(C)C(CNS(=O)(=O)c2ccccc2)c2ccccc2)cc1 (stereo not given),2.7%,/,/,/,-11.2%,/
CC(=O)Oc1ccc(C(=O)[C@H]2[C@H]3C(=O)N(c4ccccc4)C(=O)[C@H]3[C@@H]3C=CC=NN32)cc1,?,?,1.9%,?,-10.3%,3.0%
Oc1ccccc1/C=N/Nc1nccnc1Cl,0.3%,-186.4%,?,-8.9%,-8.0%,15.8µM*
Cc1cccc2sc(N(CCN3CCOCC3)C(=O)CCS(=O)(=O)c3ccccc3)nc12,44.7µM*,/,-7.2%,/,0.3%,/
COc1ccc(N/C=C2\C(=O)CCc3c2oc2cc(Cl)c(O)c(Cl)c32)cc1,35.5µM*,1.2%,-5.1%,-0.2%,-7.3%,1.1%
CC1CCC(NC(=O)c2ccc(CSc3nc4ccncc4n3Cc3ccc(F)cc3)cc2)CC1 (stereo not given),3.5%,/,/,/,10.1%,/
CCCCn1c(SCC(=O)NCc2ccco2)nc2cc(S(N)(=O)=O)ccc21,50.1µM*,7.4%,-10.0%,-12.9%,-9.9%,8.3%
COc1ccc(C2CC(=O)C(CS(=O)(=O)c3ccccc3)C(=O)C2)cc1 (stereo not given),1µM*,/,0.0%,?,0.1%,-5.1%
Cc1ccccc1-c1noc(-c2cccnc2N2CCN(c3ccccc3)CC2)n1,3.4%,/,/,/,-10.8%,/
COc1ccc(F)cc1S(=O)(=O)NCC(c1ccco1)S(=O)(=O)c1cccs1 (stereo not given),0.1µM*,/,/,/,-5.5%,/
CC(C)(C)c1ccc(-c2nc(C=O)c3ccccn23)cc1,-19.0%,-101.7%,-20.2%,-10.2%,0.0%,0.3%
O=C1CC(c2ccc(Cl)cc2)CC(=O)C1CS(=O)(=O)c1ccccc1 (stereo not given),0.631µM*,/,16.8%,?,-13.3%,-2.3%
CCOc1ccc(CC(=O)Nc2c(C(=O)c3ccccc3)oc3ccc(Cl)cc23)cc1OCC,8.8%,/,/,/,0.1%,/
CC(=O)Nc1ccc(S(=O)(=O)c2cc(O)ccc2O)cc1,6.31µM*,0.9%,9.5%,-14.8%,-14.8%,-4.6%
O=C(NCc1ccc(F)cc1)C(=O)NCC(c1ccco1)S(=O)(=O)c1cccs1 (stereo not given),7.94µM*,/,/,/,-1.4%,/
COc1cc([C@H]2Oc3cc([C@H]4Oc5cc(O)cc(O)c5C(=O)[C@@H]4O)ccc3O[C@@H]2CO)ccc1O,-17.1%,-1.5%,4.9%,1.0%,-1.9%,-6.8%
OC[C@@H]1OC(O)[C@H](O)[C@H](O)[C@H]1O (stereo not given in full),/,/,/,5.9%,/,/
CCn1c(=O)[nH]c2ccccc21,/,/,/,2.8%,/,/
Cc1cc(=S)cc(C)n1CCO,14.1µM*,2.3%,-29.7%,?,2.6%,-1.3%
COc1ccc2nc(-c3ccco3)c(-c3ccco3)nc2c1,3.55µM*,-4.0%,?,?,?,-7.7%
N=c1c2c(-c3ccccc3)c(-c3ccccc3)n(Cc3ccco3)c2ncn1CCCO,28.2µM*,2.5%,-6.9%,12.5%,-5.8%,13.4%
